Our source for the growth values is PubChem BioAssay (NCI).

The panel holds about 83,000 compounds, 20% with a hit somewhere; the sample as a whole holds those more often.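 Note: values are percent growth. 100 is the growth of untreated cells, values between 100 and 0 indicate rising inhibition; between -100 and 0 indicates cell death.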 Values without a mark were called inactive. The source made the active and inactive calls. Rule for the calls: active = growth percent below 10; inactive = the rest.

Test in all cases: NCI-60 one-dose screen, 48 h (100 = growth as untreated, 0 = no growth, -100 = all killed)
Holding throughout (settings): 10 µM unless noted

Assay [1] relates to DU-145 prostate.
For assay [2], the system named is K-562 leukemia.
Assay [3] relates to MALME-3M melanoma.
Assay [4] concerns MDA-MB-231 breast.
In assay [5] the test system is RXF 393 renal.
Assay [6] concerns SF-268 CNS.
Assay [7] relates to SF-295 CNS.
Assay [8] has as its system SF-539 CNS.
For assay [9], the system named is UACC-257 melanoma.
The subject of assay [10] is M14 melanoma.
Assay [11] concerns HCT-15 colon.
Assay [12] concerns HT29 colon.
Assay [13] relates to SNB-75 CNS.
Assay [14] deals with SNB-19 CNS.
The subject of assay [15] is U251 CNS.
Assay [16] relates to PC-3 prostate.
The test system of assay [17] is SK-MEL-5 melanoma.
For assay [18], the system named is UACC-62 melanoma.
Assay [19] relates to LOX IMVI melanoma.
The subject of assay [20] is SK-MEL-28 melanoma.

On to `COc1ccc(/C=C(/C(=O)c2ccc(Cl)cc2)C(=O)C(F)(F)F)cc1`, for which the growth is 99.2% in assay [1]; 92.1% in assay [2]; 107% in assay [3]; 110% in [4]; 104% in assay [5]; 96.8% in assay [6]. For the same molecule, the growth was 96.2% in assay [7]; 108% in assay [8]; 99.3% in [9]; 120% in [10]; 99% in assay [11]; 82.1% in [12]. Also, the growth is 112% in [13]; 93.5% in [14]; 94.1% in assay [15]; 102% in assay [16]; 102% in assay [17]; 96.4% in [18]. Moreover, the growth in [19] was 95.6%; in assay [20], 106%.

Take `C[N+](C)(C)c1ncnc2[n-]cnc12`: the growth in assay [1] is 99%; in assay [2], 101%; in [3] it was 98.3%; in [4], 86.5%; in [5], 97%; in assay [6], 91%. Moreover, the growth is 88.7% in assay [7]; 89.5% in assay [8]; -29.9% (active) in [9]; 89.9% in [10]; 104% in [11]; 104% in [12]. Further, the growth in [13] is 82.1%; in assay [14], 91.2%; in assay [15], 91.6%; in assay [16], 92%; in assay [17] it was 90.1%; in [18], 83.2%. Besides, the growth in assay [19] is 75.5%; in assay [20] it was 94.6%.

As to `CC(C)[N+](C)(C)CC(O)COc1cccc2ccccc12` (stereo not given), the growth in assay [1] was 106%; in [2] it was 106%; in [3], 103%; in [4] it was 103%; in [5] it was 115%; in [6], 94%. Besides, the growth in [7] was 104%; in assay [8], 96%; in [9], 90.4%; in [10], 107%; in [11] it was 97.1%; in assay [12], 111%. Moreover, the growth in [13] is 109%; in [14], 103%; in [15], 101%; in [16] it was 92.2%; in assay [17], 107%; in [18], 101%. Further, the growth in assay [19] is 93.2%; in assay [20], 113%.

Regarding `COC(=O)[C@]12CCC(C)(C)C[C@H]1C1=CC[C@@H]3[C@@]4(C)C/C(=C/c5cccnc5)C(=O)C(C)(C)[C@@H]4CC[C@@]3(C)[C@]1(C)CC2`, the growth in assay [1] is 7.21% [100 µM] (active); in [2] it was 5.39% [100 µM] (active); in assay [3], -79.7% [100 µM] (active); in assay [4], -55.7% [100 µM] (active); in [5] it was -76.5% [100 µM] (active); in assay [6], -5.3% [100 µM] (active). Moreover, the growth is -29.8% [100 µM] (active) in assay [7]; -76.6% [100 µM] (active) in assay [8]; -29.2% [100 µM] (active) in assay [9]; -49.8% [100 µM] (active) in assay [10]; 0.973% [100 µM] (active) in [11]; -15.9% [100 µM] (active) in assay [12]. The growth in [13] is -59.8% [100 µM] (active); in assay [14], -23.1% [100 µM] (active); in assay [15], -38.2% [100 µM] (active); in assay [16], -16.3% [100 µM] (active); in [17], -93.9% [100 µM] (active); in assay [18] it was -59.4% [100 µM] (active). The growth in assay [19] was -89.5% [100 µM] (active); in assay [20], -69.5% [100 µM] (active).

In the case of `NS(=O)(=O)c1ccc(CCN2C(=O)/C(=C\c3ccccc3)C=C2c2ccc(Cl)cc2)cc1`, the growth in assay [1] was 115%; in [2] it was 94.8%; in [3], 95.1%; in assay [4], 86.2%; in assay [5], 91%; in [6], 90.6%. Moreover, the growth in [7] is 100%; in assay [8] it was 99.9%; in assay [9] it was 104%; in assay [10] it was 99%; in [11], 99.2%; in [12], 107%. Moreover, the growth in [13] was 59.3%; in [14] it was 87%; in assay [15], 98.9%; in [16], 90%; in assay [17] it was 98.7%; in [18], 81.9%. For the same molecule, the results for the growth in assay [19] and in assay [20] were 99.8% and 101%, respectively.

On to `C=C(C)[C@@H]1CC[C@]2(c3ncc(C)o3)CC[C@]3(C)[C@H](CC[C@@H]4[C@@](C)(CCC#N)[C@H](C(=C)C)CC[C@]43C)[C@@H]12`, for which the growth in [1] is -76.4% [100 µM] (active); in assay [2], 4.09% [100 µM] (active); in assay [3], -87.5% [100 µM] (active); in assay [4] it was -96.1% [100 µM] (active); in [5], -83.6% [100 µM] (active); in assay [6], -66.2% [100 µM] (active). Besides, the growth in [7] was -81.7% [100 µM] (active); in assay [8] it was -94.3% [100 µM] (active); in assay [9], -80.5% [100 µM] (active); in assay [10], -68.4% [100 µM] (active); in assay [11], -69.3% [100 µM] (active); in assay [12] it was -69.8% [100 µM] (active). For the same molecule, the growth in assay [13] was -86.8% [100 µM] (active); in assay [14], -95% [100 µM] (active); in assay [15], -82.4% [100 µM] (active); in assay [16], -64.1% [100 µM] (active); in assay [17], -92.1% [100 µM] (active); in assay [18], -91% [100 µM] (active). For the same molecule, the results for the growth in [19] and in [20] were -83.6% [100 µM] (active) and -89.1% [100 µM] (active), respectively.

Take `CC(=O)OC[C@]12CC[C@@H](C(=O)CBr)[C@@H]1[C@H]1CC[C@@H]3[C@@]4(C)CCCNC(C)(C)[C@@H]4CC[C@@]3(C)[C@]1(C)CC2`: the growth in assay [1] was -94.7% [100 µM] (active); in assay [2], 5.86% [100 µM] (active); in assay [3], -75.7% [100 µM] (active); in [4], -71.8% [100 µM] (active); in [5], -81.9% [100 µM] (active); in assay [6], -65.5% [100 µM] (active). Also, the growth in [7] was -85.4% [100 µM] (active); in assay [8], -81.4% [100 µM] (active); in [9], -76.6% [100 µM] (active); in assay [10], -48.5% [100 µM] (active); in [11], -74.7% [100 µM] (active); in [12], -81.9% [100 µM] (active). The growth in assay [13] is -98.3% [100 µM] (active); in [14], -93.4% [100 µM] (active); in assay [15] it was -88.6% [100 µM] (active); in assay [16], -76.6% [100 µM] (active); in assay [17] it was -91.7% [100 µM] (active); in assay [18] it was -90.9% [100 µM] (active). The growth in assay [19] was -91.6% [100 µM] (active); in assay [20] it was -86.7% [100 µM] (active).

For the molecule `O=C(CSc1nc2ccc([N+](=O)[O-])cc2[nH]1)Nc1ccc(F)c(Cl)c1`, the growth in assay [1] is 32.2%; in assay [2], 11.9%; in assay [3], -5.67% (active); in [4] it was 30.8%; in assay [5], 29.7%; in assay [6], 23.8%. The growth was 18.1% in [7]; 35% in assay [8]; 10.5% in [9]; 25.4% in [10]; 18.5% in assay [11]; 14.4% in assay [12]. The growth was 28.7% in assay [13]; 11.6% in [14]; 11.6% in [15]; 8.99% (active) in [16]; -10.8% (active) in assay [17]; 5.92% (active) in assay [18]. Moreover, the results for the growth in [19] and in assay [20] were 24.2% and 22%, respectively.

Regarding `CC(C)=CC/C=C(/C)[C@H]1CC[C@]2(C)[C@@H]1CC[C@@H]1[C@@]3(C)CC/C(=N/O)C(C)(C)[C@@H]3CC[C@]12C`, the growth in [1] is 73.7% [100 µM]; in assay [2], 33.9% [100 µM]; in assay [3], 81% [100 µM]; in assay [4] it was 50.5% [100 µM]; in assay [5], 61.3% [100 µM]; in assay [6] it was 72% [100 µM]. Further, the growth in [7] was 64.2% [100 µM]; in [8], 64% [100 µM]; in assay [9], 59.5% [100 µM]; in assay [10] it was 61.1% [100 µM]; in assay [11], 57.2% [100 µM]; in assay [12], 23.2% [100 µM]. The growth in assay [13] was 69.4% [100 µM]; in assay [14], 67.3% [100 µM]; in assay [15] it was 50.9% [100 µM]; in assay [16], 29.4% [100 µM]; in assay [17], 18.2% [100 µM]; in assay [18] it was 43.1% [100 µM]. Besides, the growth was 59.6% [100 µM] in assay [19] and 73.3% [100 µM] in assay [20].

On to `N#C/C(C(=O)c1ccccc1)=C1/C(=O)Nc2ccc(Br)cc21`, for which the growth in assay [1] is 108%; in [2], 91.3%; in assay [3], 96.7%; in [4] it was 95.5%; in assay [5] it was 111%; in assay [6], 103%. Besides, the growth in assay [7] is 100%; in [8], 94.7%; in [9], 97.9%; in [10] it was 107%; in [11], 107%; in assay [12], 113%. Besides, the growth is 70.5% in assay [13]; 98.6% in assay [14]; 106% in [15]; 96.4% in assay [16]; 95.5% in assay [17]; 92.5% in assay [18]. For the same molecule, the growth was 103% in [19] and 105% in assay [20].

On to `O=C(CCN1CCCCC1)c1ccc2ccccc2c1`, for which the growth is 98.6% in assay [1]; 111% in assay [2]; 106% in assay [3]; 102% in [4]; 102% in assay [5]; 98.2% in assay [6]. For the same molecule, the growth in assay [7] is 99.4%; in assay [8], 108%; in [9], 98.5%; in assay [10], 107%; in assay [11] it was 103%; in [12], 99.7%. The growth in assay [13] is 93.6%; in assay [14], 103%; in assay [15], 93.3%; in assay [16] it was 97.6%; in [17] it was 97%; in [18] it was 97.2%. In addition, the growth in [19] was 93.3%; in assay [20], 112%.

Turning to `Cc1ccc(N)c(O)c1`, the growth in [1] is 115%; in assay [2], 94.3%; in assay [3] it was 72.4%; in assay [4], 81.7%; in assay [5] it was 82.1%; in [6] it was 103%. The growth in [7] was 121%; in assay [8], 99.1%; in [9] it was 80.6%; in assay [10], 85.6%; in [11] it was 83.8%; in [12] it was 95.8%. For the same molecule, the growth is 32.7% in assay [13]; 102% in assay [14]; 92.7% in [15]; 75.8% in assay [16]; 96.1% in assay [17]; 101% in assay [18]. Besides, the growth is 86.6% in assay [19] and 103% in [20].
